# Laboratory results: article PMC7862700, “An all-to-all approach to the identification of sequence-specific readers for epigenetic DNA modifications on cytosine”
# Legend:
# Experiment in all cases: DAPPL (digital affinity profiling via proximity ligation, sequencing); 10 mM Tris-HCl pH 7.5, 50 mM NaCl, 1 mM DTT, 4% glycerol, room temperature, 30 min; GST-TFs on glutathione beads, 16-mer random dsDNA library, 0.1% formaldehyde crosslink after washing; high values mean tight binding
# FEV = molecular target: T1, FEV (Homo sapiens, UniProt Q99581 1-238); conditions: protein: recombinant; tags: N-terminal GST; dsDNA, one strand shown
# T1 sequence: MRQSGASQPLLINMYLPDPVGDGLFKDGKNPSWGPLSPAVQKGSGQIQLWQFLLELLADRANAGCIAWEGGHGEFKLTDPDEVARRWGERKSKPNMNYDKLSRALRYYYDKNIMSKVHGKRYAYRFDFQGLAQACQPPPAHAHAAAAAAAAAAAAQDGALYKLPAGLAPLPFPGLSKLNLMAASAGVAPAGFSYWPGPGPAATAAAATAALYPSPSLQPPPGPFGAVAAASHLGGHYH
# Method in brief: (§1)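 In yeast, human transcription factors were expressed with a GST fusion, then pulled down on glutathione beads and given DNA barcodes. Pooled with a tag-only sample, they were exposed to 200 nmole of a 16-mer random double-stranded DNA library (Tris/NaCl/DTT/glycerol buffer, room temperature, 30 min), washed, crosslinked with 0.1% formaldehyde, proximity-ligated using BsaI/T4 ligase for 1 h at 37 °C, PCR-amplified and read on an Illumina NextSeq500. Each hexamer's frequency of reads for a factor, divided by the matching frequency for the tag-only sample, gives the binding signal.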
# ETV5 = ETV5 (Homo sapiens, UniProt P41161 1-510); conditions: protein: recombinant; tags: N-terminal GST; dsDNA, one strand shown
# Method in brief: as §1
# HSF1 = HSF1 (Homo sapiens, UniProt Q00613 1-529); conditions: protein: recombinant; tags: N-terminal GST; chain copies: 3; dsDNA, one strand shown
# Method in brief: as §1
# SPIC = molecular target: T2, SPIC (Homo sapiens, UniProt Q8N5J4 1-248); conditions: protein: recombinant; tags: N-terminal GST; dsDNA, one strand shown
# T2 sequence: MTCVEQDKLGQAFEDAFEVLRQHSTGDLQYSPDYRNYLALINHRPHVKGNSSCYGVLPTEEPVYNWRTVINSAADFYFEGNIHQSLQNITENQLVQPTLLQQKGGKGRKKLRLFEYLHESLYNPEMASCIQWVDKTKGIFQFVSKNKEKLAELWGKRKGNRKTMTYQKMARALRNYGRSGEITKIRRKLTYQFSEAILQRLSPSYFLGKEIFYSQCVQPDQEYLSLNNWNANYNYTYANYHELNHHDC
# Method in brief: as §1
# ELF4 = ELF4 (Homo sapiens, UniProt Q99607 1-663); conditions: protein: recombinant; tags: N-terminal GST; dsDNA, one strand shown
# Method in brief: as §1
# ELK4 = molecular target: T3, ELK4 (Homo sapiens, UniProt P28324-2 1-405); conditions: protein: recombinant; tags: N-terminal GST; dsDNA, one strand shown
# T3 sequence: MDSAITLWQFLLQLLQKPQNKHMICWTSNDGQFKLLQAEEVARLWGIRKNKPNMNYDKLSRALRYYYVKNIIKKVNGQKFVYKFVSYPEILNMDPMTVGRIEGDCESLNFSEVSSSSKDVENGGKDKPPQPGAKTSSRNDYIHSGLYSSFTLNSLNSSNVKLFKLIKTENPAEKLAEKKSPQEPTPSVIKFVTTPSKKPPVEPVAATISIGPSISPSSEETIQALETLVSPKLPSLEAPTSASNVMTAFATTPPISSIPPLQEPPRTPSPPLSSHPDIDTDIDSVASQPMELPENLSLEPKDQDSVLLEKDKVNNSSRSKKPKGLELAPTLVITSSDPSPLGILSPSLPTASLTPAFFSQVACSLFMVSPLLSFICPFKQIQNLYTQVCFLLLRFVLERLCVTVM
# Method in brief: as §1
# ETV2 = molecular target: T4, ETV2 (Homo sapiens, UniProt O00321 1-342); conditions: protein: recombinant; tags: N-terminal GST; dsDNA, one strand shown
# T4 sequence: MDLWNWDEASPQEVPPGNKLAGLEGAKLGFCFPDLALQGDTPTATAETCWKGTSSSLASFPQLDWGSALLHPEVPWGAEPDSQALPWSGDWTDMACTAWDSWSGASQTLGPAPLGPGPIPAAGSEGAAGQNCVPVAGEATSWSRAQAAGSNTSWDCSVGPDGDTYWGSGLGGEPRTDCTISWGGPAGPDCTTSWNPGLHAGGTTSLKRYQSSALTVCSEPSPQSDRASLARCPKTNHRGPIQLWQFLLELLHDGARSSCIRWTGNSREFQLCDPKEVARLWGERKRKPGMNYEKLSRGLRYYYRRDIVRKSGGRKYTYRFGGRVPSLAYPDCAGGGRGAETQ
# Method in brief: as §1
# ELF3 = molecular target: T5, ELF3 (Homo sapiens, UniProt P78545 1-371); conditions: protein: recombinant; tags: N-terminal GST; dsDNA, one strand shown
# T5 sequence: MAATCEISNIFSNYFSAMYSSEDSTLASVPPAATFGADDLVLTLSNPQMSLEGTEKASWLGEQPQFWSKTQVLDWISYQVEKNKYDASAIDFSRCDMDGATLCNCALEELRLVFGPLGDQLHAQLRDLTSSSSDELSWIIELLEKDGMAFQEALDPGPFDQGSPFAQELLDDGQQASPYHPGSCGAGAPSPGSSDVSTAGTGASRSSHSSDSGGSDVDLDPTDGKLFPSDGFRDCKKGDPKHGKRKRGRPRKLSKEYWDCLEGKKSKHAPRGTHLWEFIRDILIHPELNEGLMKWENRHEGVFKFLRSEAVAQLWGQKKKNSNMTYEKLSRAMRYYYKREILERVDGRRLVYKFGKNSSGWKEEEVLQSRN
# Method in brief: as §1
# CRX = CRX (Homo sapiens, UniProt O43186 1-299); conditions: protein: recombinant; tags: N-terminal GST; dsDNA, one strand shown
# Method in brief: as §1
# ETV1 = ETV1 (Homo sapiens, UniProt P50549 1-477); conditions: protein: recombinant; tags: N-terminal GST; dsDNA, one strand shown
# Method in brief: as §1
# ERF = molecular target: T6, ERF (Homo sapiens, UniProt P50548 1-548); conditions: protein: recombinant; tags: N-terminal GST; dsDNA, one strand shown
# T6 sequence: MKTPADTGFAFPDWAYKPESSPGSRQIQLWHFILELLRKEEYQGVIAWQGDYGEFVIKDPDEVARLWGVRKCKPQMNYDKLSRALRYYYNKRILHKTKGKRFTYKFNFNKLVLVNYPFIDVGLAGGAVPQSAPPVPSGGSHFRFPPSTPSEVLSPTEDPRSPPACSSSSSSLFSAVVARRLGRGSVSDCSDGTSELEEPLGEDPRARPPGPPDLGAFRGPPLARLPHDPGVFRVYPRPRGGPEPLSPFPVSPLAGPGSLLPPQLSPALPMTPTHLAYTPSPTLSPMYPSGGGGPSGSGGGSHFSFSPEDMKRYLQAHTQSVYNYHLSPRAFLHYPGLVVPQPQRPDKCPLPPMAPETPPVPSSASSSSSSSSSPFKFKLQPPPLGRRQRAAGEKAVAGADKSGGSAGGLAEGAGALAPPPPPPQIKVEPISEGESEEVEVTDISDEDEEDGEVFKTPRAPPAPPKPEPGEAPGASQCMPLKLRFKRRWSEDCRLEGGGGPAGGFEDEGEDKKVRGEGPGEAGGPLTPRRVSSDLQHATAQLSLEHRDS
# Method in brief: as §1
# ETV3L = molecular target: T7, ETV3L (Homo sapiens, UniProt Q6ZN32 1-361); conditions: protein: recombinant; tags: N-terminal GST; dsDNA, one strand shown
# T7 sequence: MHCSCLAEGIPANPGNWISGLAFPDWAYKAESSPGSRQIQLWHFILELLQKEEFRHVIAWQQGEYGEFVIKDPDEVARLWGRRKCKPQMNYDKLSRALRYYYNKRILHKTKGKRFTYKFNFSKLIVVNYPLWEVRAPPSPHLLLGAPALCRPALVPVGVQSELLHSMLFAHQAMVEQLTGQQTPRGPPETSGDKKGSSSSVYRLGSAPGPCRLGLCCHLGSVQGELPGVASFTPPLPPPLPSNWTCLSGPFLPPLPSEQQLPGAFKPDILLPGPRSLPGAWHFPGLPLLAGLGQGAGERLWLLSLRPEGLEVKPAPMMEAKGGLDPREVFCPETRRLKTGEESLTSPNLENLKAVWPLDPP
# Method in brief: as §1
# ETS2 = molecular target: T8, ETS2 (Homo sapiens, UniProt P15036 1-469); conditions: protein: recombinant; tags: N-terminal GST; dsDNA, one strand shown
# T8 sequence: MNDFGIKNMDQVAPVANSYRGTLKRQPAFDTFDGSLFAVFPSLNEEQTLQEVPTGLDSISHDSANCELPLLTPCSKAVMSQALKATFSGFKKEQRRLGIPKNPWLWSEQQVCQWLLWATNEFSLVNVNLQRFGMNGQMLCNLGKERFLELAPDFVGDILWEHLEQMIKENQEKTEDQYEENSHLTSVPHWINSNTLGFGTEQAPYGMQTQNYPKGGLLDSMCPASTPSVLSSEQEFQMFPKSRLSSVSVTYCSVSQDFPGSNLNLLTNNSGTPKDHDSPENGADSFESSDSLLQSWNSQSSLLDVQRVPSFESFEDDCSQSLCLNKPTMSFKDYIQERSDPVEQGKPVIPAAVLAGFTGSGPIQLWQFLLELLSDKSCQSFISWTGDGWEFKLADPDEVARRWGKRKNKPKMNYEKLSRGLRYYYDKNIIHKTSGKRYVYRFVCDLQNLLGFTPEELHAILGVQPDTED
# Method in brief: as §1
# SPDEF = molecular target: T9, SPDEF (Homo sapiens, UniProt O95238 1-335); conditions: protein: recombinant; tags: N-terminal GST; dsDNA, one strand shown
# T9 sequence: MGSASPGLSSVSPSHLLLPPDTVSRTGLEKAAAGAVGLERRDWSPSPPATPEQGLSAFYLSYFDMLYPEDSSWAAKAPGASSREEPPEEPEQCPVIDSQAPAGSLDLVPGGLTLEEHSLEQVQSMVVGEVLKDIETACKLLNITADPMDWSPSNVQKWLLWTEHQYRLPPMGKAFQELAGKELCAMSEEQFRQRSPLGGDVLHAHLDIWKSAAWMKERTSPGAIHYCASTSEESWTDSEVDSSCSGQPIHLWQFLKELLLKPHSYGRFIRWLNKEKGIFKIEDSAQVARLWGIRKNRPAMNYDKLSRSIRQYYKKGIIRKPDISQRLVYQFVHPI
# Method in brief: as §1
# ETV7 = molecular target: T10, ETV7 (Homo sapiens, UniProt Q9Y603 1-341); conditions: protein: recombinant; tags: N-terminal GST; dsDNA, one strand shown
# T10 sequence: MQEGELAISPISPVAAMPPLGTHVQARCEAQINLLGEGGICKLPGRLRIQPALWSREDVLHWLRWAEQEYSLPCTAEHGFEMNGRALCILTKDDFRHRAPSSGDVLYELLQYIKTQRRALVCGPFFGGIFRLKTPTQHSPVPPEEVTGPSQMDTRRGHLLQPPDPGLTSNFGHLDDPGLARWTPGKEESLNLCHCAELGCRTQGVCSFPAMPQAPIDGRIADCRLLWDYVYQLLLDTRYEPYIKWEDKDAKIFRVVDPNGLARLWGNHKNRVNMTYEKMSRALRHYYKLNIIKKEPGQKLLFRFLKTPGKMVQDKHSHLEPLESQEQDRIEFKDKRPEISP
# Method in brief: as §1
# ELF5 = molecular target: T11, ELF5 (Homo sapiens, UniProt Q9UKW6-2 1-255); conditions: protein: recombinant; tags: N-terminal GST; dsDNA, one strand shown
# T11 sequence: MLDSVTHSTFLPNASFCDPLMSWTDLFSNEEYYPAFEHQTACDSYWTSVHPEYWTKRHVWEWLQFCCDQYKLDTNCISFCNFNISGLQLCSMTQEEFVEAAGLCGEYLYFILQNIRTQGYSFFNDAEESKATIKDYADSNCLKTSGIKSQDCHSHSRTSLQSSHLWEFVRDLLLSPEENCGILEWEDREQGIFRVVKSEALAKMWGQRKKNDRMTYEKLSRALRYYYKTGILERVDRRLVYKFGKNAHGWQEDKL
# Method in brief: as §1
# ETV3 = molecular target: T12, ETV3 (Homo sapiens, UniProt P41162-2 1-143); conditions: protein: recombinant; tags: N-terminal GST; dsDNA, one strand shown
# T12 sequence: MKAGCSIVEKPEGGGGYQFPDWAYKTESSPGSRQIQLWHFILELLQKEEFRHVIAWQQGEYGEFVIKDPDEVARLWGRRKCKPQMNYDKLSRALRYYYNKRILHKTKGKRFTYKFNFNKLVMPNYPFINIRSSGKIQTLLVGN
# Method in brief: as §1
# ETV6 = ETV6 (Homo sapiens, UniProt P41212 1-452); conditions: protein: recombinant; tags: N-terminal GST; dsDNA, one strand shown
# Method in brief: as §1
# Sequence of ELF4 (Q99607 whole entry): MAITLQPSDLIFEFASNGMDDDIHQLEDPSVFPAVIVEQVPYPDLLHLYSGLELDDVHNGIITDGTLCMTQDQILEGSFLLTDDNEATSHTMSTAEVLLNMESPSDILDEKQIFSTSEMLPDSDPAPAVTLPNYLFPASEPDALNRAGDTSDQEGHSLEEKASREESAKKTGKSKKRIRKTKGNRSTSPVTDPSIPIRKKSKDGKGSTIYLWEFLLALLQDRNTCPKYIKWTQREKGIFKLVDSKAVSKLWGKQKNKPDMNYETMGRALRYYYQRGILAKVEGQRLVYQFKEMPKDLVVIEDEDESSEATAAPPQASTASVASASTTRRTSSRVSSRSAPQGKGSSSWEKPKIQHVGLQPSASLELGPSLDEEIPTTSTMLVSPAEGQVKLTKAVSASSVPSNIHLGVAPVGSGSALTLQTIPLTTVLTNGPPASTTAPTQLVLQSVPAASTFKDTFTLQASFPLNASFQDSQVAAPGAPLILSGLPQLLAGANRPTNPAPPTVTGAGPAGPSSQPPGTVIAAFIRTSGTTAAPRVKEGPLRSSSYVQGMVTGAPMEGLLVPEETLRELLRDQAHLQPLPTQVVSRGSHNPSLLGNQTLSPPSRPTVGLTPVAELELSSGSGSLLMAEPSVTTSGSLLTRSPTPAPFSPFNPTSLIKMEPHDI
# Sequence of ETV5 (P41161 whole entry): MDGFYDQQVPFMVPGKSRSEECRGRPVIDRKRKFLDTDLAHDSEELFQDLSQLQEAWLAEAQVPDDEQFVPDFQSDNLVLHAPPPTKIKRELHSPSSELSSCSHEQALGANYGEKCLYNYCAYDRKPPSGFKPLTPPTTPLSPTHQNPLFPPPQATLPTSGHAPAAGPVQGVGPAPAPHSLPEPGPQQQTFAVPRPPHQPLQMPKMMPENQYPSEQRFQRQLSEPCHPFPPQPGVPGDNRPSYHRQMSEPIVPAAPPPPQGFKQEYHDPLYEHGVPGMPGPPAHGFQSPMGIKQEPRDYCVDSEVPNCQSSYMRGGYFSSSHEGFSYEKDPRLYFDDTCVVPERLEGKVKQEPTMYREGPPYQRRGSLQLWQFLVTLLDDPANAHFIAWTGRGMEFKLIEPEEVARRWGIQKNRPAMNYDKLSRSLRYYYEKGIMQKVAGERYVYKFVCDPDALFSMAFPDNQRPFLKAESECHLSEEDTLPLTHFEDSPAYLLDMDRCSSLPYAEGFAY
# Sequence of ETV1 (P50549 whole entry): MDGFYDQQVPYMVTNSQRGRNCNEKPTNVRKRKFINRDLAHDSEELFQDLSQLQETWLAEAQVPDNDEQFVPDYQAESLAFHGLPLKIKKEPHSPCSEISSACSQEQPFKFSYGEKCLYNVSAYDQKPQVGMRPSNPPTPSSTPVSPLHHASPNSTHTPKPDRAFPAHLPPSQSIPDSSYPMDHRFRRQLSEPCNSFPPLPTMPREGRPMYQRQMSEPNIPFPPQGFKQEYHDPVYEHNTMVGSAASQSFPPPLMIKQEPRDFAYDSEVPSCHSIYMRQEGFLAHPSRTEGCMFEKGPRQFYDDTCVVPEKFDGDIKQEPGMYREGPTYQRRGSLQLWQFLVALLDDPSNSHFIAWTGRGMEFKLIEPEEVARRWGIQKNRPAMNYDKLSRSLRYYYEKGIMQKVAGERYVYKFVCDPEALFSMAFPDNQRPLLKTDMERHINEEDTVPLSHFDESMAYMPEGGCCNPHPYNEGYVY
# Sequence of HSF1 (Q00613 whole entry): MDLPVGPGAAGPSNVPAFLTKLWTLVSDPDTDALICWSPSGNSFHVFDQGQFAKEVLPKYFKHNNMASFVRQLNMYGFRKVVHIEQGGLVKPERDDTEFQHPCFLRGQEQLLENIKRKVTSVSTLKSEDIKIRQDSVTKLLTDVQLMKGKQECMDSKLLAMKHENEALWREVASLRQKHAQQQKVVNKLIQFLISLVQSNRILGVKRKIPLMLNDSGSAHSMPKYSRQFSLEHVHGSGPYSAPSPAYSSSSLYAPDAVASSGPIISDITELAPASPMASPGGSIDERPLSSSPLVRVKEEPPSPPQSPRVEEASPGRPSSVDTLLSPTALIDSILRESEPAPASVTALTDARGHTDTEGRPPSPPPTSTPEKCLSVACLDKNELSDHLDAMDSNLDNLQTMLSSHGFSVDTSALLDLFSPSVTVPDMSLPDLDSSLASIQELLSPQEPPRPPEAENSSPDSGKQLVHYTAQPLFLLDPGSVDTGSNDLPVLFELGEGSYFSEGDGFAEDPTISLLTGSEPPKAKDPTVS
# Sequence of CRX (O43186 whole entry): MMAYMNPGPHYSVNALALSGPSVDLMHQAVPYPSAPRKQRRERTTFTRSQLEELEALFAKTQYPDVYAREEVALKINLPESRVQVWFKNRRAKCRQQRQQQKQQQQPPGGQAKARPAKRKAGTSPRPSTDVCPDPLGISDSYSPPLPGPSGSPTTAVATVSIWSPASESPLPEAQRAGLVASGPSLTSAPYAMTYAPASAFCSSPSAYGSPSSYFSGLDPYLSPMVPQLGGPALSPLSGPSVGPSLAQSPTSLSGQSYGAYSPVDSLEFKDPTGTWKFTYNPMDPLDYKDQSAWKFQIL
# Sequence of ETV6 (P41212 whole entry): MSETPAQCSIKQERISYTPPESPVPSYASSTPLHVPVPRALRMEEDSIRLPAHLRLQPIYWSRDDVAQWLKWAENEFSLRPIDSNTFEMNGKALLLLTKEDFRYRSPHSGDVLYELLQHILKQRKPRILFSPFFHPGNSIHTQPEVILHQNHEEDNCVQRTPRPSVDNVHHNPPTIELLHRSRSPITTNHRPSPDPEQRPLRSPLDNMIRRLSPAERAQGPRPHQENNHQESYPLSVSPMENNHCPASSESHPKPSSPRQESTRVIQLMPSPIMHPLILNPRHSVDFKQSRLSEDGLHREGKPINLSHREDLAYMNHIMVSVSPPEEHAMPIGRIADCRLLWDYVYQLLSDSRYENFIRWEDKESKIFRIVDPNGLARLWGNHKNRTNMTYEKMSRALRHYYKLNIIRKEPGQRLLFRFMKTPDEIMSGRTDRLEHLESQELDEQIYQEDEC
sequence,measurement,setting,value
TTCGTA,binding signal,FEV,"1.3 fold enrichment (6-mer frequency, TF over GST control)"
same,binding signal,ETV5,"1.42 fold enrichment (6-mer frequency, TF over GST control)"
same,binding signal,HSF1,"1.33 fold enrichment (6-mer frequency, TF over GST control)"
same,binding signal,SPIC,"1.42 fold enrichment (6-mer frequency, TF over GST control)"
same,binding signal,ELF4,"1.39 fold enrichment (6-mer frequency, TF over GST control)"
same,binding signal,ELK4,"1.21 fold enrichment (6-mer frequency, TF over GST control)"
same,binding signal,ETV2,"1.37 fold enrichment (6-mer frequency, TF over GST control)"
same,binding signal,ELF3,"1.53 fold enrichment (6-mer frequency, TF over GST control)"
same,binding signal,CRX,"1.52 fold enrichment (6-mer frequency, TF over GST control)"
same,binding signal,ETV1,"1.25 fold enrichment (6-mer frequency, TF over GST control)"
same,binding signal,ERF,"1.39 fold enrichment (6-mer frequency, TF over GST control)"
same,binding signal,ETV3L,"1.35 fold enrichment (6-mer frequency, TF over GST control)"
same,binding signal,ETS2,"1.36 fold enrichment (6-mer frequency, TF over GST control)"
same,binding signal,SPDEF,"1.21 fold enrichment (6-mer frequency, TF over GST control)"
same,binding signal,ETV7,"1.4 fold enrichment (6-mer frequency, TF over GST control)"
same,binding signal,ELF5,"1.3 fold enrichment (6-mer frequency, TF over GST control)"
same,binding signal,ETV3,"1.44 fold enrichment (6-mer frequency, TF over GST control)"
same,binding signal,ETV6,"1.3 fold enrichment (6-mer frequency, TF over GST control)"
